Screening results as filed in PubChem.
TrxR1 substrate: rat thioredoxin reductase 1 substrate activity. AID 588456. purified TrxR1 substrate turnover, NADPH consumption readout. O89049. hit rate 0.01% among 390,000. Potency, µM (doses to about 114 µM), for the others: at the top dose activity change, negative = substrate turnover; note: potency is the fitted concentration of half-maximal effect; nearly all actives have a fitted effect of over 50% in size
Target sequence (O89049 whole entry, looked up): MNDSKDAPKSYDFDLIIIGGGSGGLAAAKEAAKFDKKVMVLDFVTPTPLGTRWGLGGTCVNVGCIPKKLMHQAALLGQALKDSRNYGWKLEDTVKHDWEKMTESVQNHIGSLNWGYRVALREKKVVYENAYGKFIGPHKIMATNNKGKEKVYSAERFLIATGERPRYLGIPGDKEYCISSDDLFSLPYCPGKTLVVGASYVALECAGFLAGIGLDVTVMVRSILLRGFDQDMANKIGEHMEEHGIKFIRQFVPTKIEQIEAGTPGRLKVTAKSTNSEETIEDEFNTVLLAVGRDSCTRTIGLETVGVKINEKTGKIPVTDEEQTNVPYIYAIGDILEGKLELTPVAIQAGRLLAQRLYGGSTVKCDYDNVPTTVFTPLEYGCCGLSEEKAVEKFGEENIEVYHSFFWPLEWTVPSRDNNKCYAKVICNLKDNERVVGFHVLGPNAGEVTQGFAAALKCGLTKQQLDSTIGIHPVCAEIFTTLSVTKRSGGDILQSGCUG
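Rat TrxR1, dispensed at 90 nM, was prereduced with 400 uM NADPH (final) for 5 min at ~22 deg C, then incubated with compound 15 min before 400 uM selenite. A first-read NADPH fluorescence drop versus no-compound background flagged substrates.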
TrxR1 inh: inhibitors of rat thioredoxin reductase 1 | Potency, µM (titrated, usually from 114 µM), without a hit: at the highest dose activity change, negative = inhibition, usual class: inhibitors | recombinant rTrxR1, NADPH fluorescence consumption, selenite substrate | hit rate 1% among 390,000 | AID 588453 | O89049; note: potency is the fitted concentration of half-maximal effect; nearly all actives have a fitted effect of over 65% in size
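Rat TrxR1 (90 nM in the dispensed reagent) was pre-reduced with 400 uM NADPH for 5 min at room temperature, then incubated with compound for 15 min. After 400 uM selenite was added, NADPH fluorescence (Ex 340/Em 450 nm) was followed for 8 min.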
PI4K2A inh: blocks human PI4K2A kinase activity; Q9BTU6; purified PI4K2A, ADP-Glo luminescence, 1 h; active compounds read low; activity change, negative = inhibition, % at 76.9 µM; hit rate 0.13% among 420,000; AID 1346378; in the data active = activity change below about -50%; inconclusive = mostly about -30% to -49%;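 note: -100% = wells without enzyme as full effect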
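Compounds are screened against recombinant PI4K2A using PI as substrate and ATP, the latter dispensed at 300 microM. Reactions run one hour at ambient temperature before ADP-Glo detection; full inhibition defined by wells lacking enzyme.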
GALK inhibitor: galactokinase (human) inhibition | Purified GALK, Kinase-Glo residual ATP luminescence | Potency, µM (series often up to 57.5 µM), for the others: top-dose activity change, negative = inhibition, hits mostly inhibitors | hit rate 0.007% among 270,000; note: potency is the fitted concentration of half-maximal effect
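Human GALK (5 nM) with 35 uM ATP and 100 uM galactose in 20 mM HEPES pH 8.0, 5 mM MgCl2, 60 mM NaCl, 1 mM DTT, 0.01% BSA. After 1 h at room temperature, leftover ATP was read by Kinase-Glo Plus luminescence.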
The depositor's hits bear a star; ? = inconclusive; . = no result shown; [ ] = dose if it differs, or a comment. Sampled rows, rich in hits. Any-hit rate of the full collection: about 1.1%. Unless noted, calls come from the whole dose curve; as a rule, active = well fitted curve in the direction sought with a large enough effect; inconclusive = small, poorly fitted or top-dose-only effect, or another doubt; inactive = no such curve, though single readings can be large; an effect the other way counts as inactive or inconclusive. Unless noted, % is set by controls: 0 for no effect and ±100 for the full control effect.

SMILES	TrxR1 substrate	TrxR1 inh	PI4K2A inh	GALK inhibitor
O=C(/C=C/Nc1ccccc1)c1ccccc1	0.8%	-2.3%	-23.7	6.4%
O=c1c2cc(N3CCOCC3)ccc2[nH]c(=S)n1Cc1ccco1	4.3%[57.1 µM]	10µM*	-23.2	1.4%
N=C1/C(=C\c2coc3ccccc3c2=O)C(=O)N=C2SC(c3ccncc3)=NN12	17.7%[0.0914 µM]	?	-20.3	?
CC(=O)CCS(=O)(=O)c1ccc(NC(C)=O)cc1	11.9%	39.8µM*	3.6	3.5%
Cc1cccn2c(=O)c3cc(C#N)c(=NC(=O)c4ccccc4)n(Cc4ccco4)c3nc12	70.0%	50.1µM*	?	.
CCOc1ccc(NC(=O)C(c2ccccn2)N(C(=O)CCl)c2ccc(OC)cc2)cc1 (stereo not given)	-7.0%	?	-0.9	-5.8%
O=C(OCc1ccc(F)cc1)c1ccc2c(c1)-c1ccccc1C2=O	1.8%	1.2%	1.6	-1.8%
O=C(Nc1cccc2nsnc12)c1ccc(-c2cccc(Cl)c2)o1	-7.5%	35.5µM*	-21.4	.
COc1ccc(/C=C2/CCC(CN3CCOCC3)C2=O)cc1 (stereo not given)	9.2%[11.4 µM]	1.58µM*	39.7	.
NC(=O)c1sc2nc3c(c(-c4ccco4)c2c1N)CCCC3	4.1%	9.2%	-5.1	3.3%
O=C(COC(=O)/C=C/c1ccccc1)NCc1cccs1	4.3%	29.8%	-2.0	.
Cc1nc2c(=O)n(C)c(=O)n(C)c2nc1Cl	59.5%[57.1 µM]	2µM*	-21.6	0.3%
CC(C)c1ccc(Nc2c(-c3ccccc3O)nc3cnccn23)cc1	-2.9%	9.2%	2.5	.
COCCNC(=O)C(c1ccc(C)o1)N(C(=O)Cn1nnc2ccccc21)c1ccccc1 (stereo not given)	3.6%	20.3%	-2.1	4.7%
C=CCNc1oc(-c2ccco2)nc1S(=O)(=O)c1ccccc1	1.7%	44.7µM*	-1.0	-6.5%
COC(=O)C1=C(C)NC(=S)NC1c1ccc(-c2cc(Cl)ccc2Cl)o1 (stereo not given)	2.9%	31.6µM*	-0.9	-1.3%
O=c1c2cc(N3CCOCC3)ccc2[nH]c(=S)n1Cc1cccc(Cl)c1	15.1%	0.0%	-5.9	-3.3%
O=C(NN1C(=O)/C(=C/C=C/c2ccco2)SC1=S)c1ccccc1O	-17.5%	56.2µM*	-23.8	2.8%
COC(=O)C1=C(C)N(C)C(=O)/C1=C\c1ccco1	-5.6%	25.1µM*	-6.0	2.0%
Cc1cc(=O)oc2cc(OC(=O)c3ccccc3)ccc12	17.0%	8.8%	4.5	-0.9%
CC(=O)N(c1onc(C)c1C)S(=O)(=O)c1ccc(N)cc1	.	.	0.0	.
COc1ccc(C(=O)/C(=C\c2ccco2)N2C=CC=CC2=C(C#N)C#N)cc1	2.6%	8.91µM*	17.1	-0.4%
CCc1ccc(Oc2nnnn2-c2ccc(C(N)=O)cc2)cc1	4.9%	35.6%	-7.9	-1.4%
CCOc1ccc(NC(=O)c2nc(S(=O)(=O)Cc3ccc(F)cc3)ncc2Cl)cc1	1.2%	4.47µM*	.	.
CN1CCN(C(c2ccc(Br)cc2)c2cc(Cl)c3cccnc3c2O)CC1 (stereo not given)	3.5%	8.91µM*	9.6	13.9%
SMILES	TrxR1 substrate	TrxR1 inh	PI4K2A inh	GALK inhibitor
O=C(CSc1ccc(-c2ccco2)nn1)Nc1ccc(F)cc1F	-4.0%	25.1µM*	-4.5	-5.8%
O=C(CSc1nnc(-c2ccc(Br)cc2)n1-c1ccccc1)c1ccccc1	7.0%[57.1 µM]	23.8%[57.1 µM]	2.4	.
COc1ccc(C2Nc3ccccc3C(=O)N2Cc2ccco2)cc1OC (stereo not given)	147.8%	?	.	.
COc1ccc(-c2cc3nc(C)n(N)c(=O)c3s2)cc1	86.1%	3.9%	-86.6*	1.9%
O=C(NCCc1csc(-c2cccc(F)c2)n1)c1cccs1	-13.1%[57.1 µM]	-20.2%[57.1 µM]	-10.8	.
Cc1ccc(N2C(=O)CC(Sc3cccs3)C2=O)cc1 (stereo not given)	-5.6%	79.4µM*	-1.7	.
COc1ccc2c(c1)CCc1c(C(=O)N(C)c3ccccc3)noc1-2	-3.0%	79.4µM*	-0.8	-0.9%
Cc1cc(O)c(C(=O)/C=C/c2ccc(Cl)cc2)c(=O)o1	1.4%[57.1 µM]	-20.4%[57.1 µM]	-4.3	-4.3%
Cc1oc(-c2ccc(Cl)cc2)nc1CS(=O)CC(=O)NC1CCCC1 (stereo not given)	-5.2%	44.7µM*	4.0	1.5%
CCc1[nH]c(=O)[nH]c1C(C)S(=O)(=O)c1ccc(C)cc1 (stereo not given)	11.6%[57.1 µM]	1.12µM*	-8.0	6.4%
O=C(Nc1ccc2nc3n(c(=O)c2c1)CCCCC3)c1c(F)ccc([N+](=O)[O-])c1F	-5.1%	50.1µM*	9.5	-0.4%
COCc1cn(CC(C)n2c(=O)c3ccccc3n2Cc2cc(C(C)C)no2)nn1 (stereo not given)	.	.	2.8	.
O=c1[nH]c(=S)[nH]c2c1C(c1ccc(Br)cc1)c1c([nH]c(=S)[nH]c1=O)O2	0.2%	?	-55.6*	-29.3%
CS(=O)(=O)c1ccc(C(=O)Nc2ccc(N3CCOCC3)cc2)c(Cl)c1	0.1%[57.1 µM]	12.9%[57.1 µM]	3.7	0.3%
Nc1ccn([C@@H]2O[C@H](CO)[C@@H](O)C2(F)F)c(=O)n1	.	.	-1.4	.
COc1ccc(CNC(=O)c2nc(Cn3nc(C)c(Br)c3C)no2)cc1OC	13.3%[11.4 µM]	8.7%	-0.5	.
O=C1CC(Sc2nnnn2C2CCCCC2)C(=O)N1c1ccccc1 (stereo not given)	13.1%	?	-5.4	-3.2%
N#CN1C2CCC1CC(O)(c1ccccc1)C2 (stereo not given)	.	.	0.3	.
O=C(NCCSCc1ccc(Cl)cc1)C1CCN(S(=O)(=O)Cc2ccccc2)CC1	11.6%	16.7%	-3.7	.
COCc1cc(Sc2ccc(Cl)cc2)nc(C)n1	6.8%[57.1 µM]	14.5%	-8.2	6.2%
CCCSc1cc(NCCOC(=O)CCC)c([N+](=O)[O-])c2nonc12	-4.0%	?	22.6	-0.6%
Cc1oc(=O)oc1COC(=O)[C@@H]1N2C(=O)[C@@H](NC(=O)[C@H](N)c3ccccc3)[C@H]2SC1(C)C	.	.	1.3	.
CC(C)(Oc1ccc(Cl)cc1)C(=O)OCCCOC(=O)C(C)(C)Oc1ccc(Cl)cc1	.	.	2.7	.
COc1ccc(Cl)cc1-c1noc([C@@H]2O[C@H](CO)[C@@H](O)[C@H]2O)n1	.	.	-2.9	.
Cc1cc(=O)oc2cc(OC(=O)c3ccco3)ccc12	54.5%	70.8µM*	18.3	-0.7%
SMILES	TrxR1 substrate	TrxR1 inh	PI4K2A inh	GALK inhibitor
Oc1c(Cl)cc(Cl)c2c1NCCC2	-6.5%	2.24µM*	-8.5	-0.1%
CC(=O)c1ccc(OCCCN2CCCCC2)cc1	4.0%	14.7%	1.1	1.2%
Cc1sc(NC(=O)c2ccco2)c(C(c2cccnc2)N2CCCC2)c1C (stereo not given)	-1.6%	7.94µM*	-5.7	-1.6%
COc1ccc(C)cc1NC(=O)CSc1ccc(-c2ccco2)nn1	3.5%	15.8µM*	-6.2	-2.7%
OC1=C(O)c2nc3cc(F)ccc3nc21	-1.8%	1.58µM*	-0.2	-0.6%
Cc1cccc(NC(=O)CSc2ccc(-c3ccco3)nn2)c1C	-5.7%	12.6µM*	-11.6	-0.4%
O=C(/C=C/Sc1ccccc1)c1ccc(Cl)cc1	-5.1%	39.8µM*	-0.3	-2.0%
